High-throughput results as filed in PubChem BioAssay.
PostGolgi ctrl – yeast control strain growth, post-Golgi counter-screen | actives 5% (n = 98,000) | inhibition, % at 10 µM | efflux-deficient yeast background strain, growth absorbance A615, 16 h
PostGolgi yeast – growth inhibition of a yeast mutant, post-Golgi transport screen | post-Golgi transport phenotypic cell assay | inhibition, % at 10 µM | actives 0.9% (n = 98,000) | AID 739;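 further: yeast cells grown in 1536-well plates; yeast grown about 18 h at 30C before absorbance read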
DAT uptake mod – changed human dopamine transporter uptake under cocaine IC80. Q01959. LLC-PK1 hDAT cells, [14C]-dopamine uptake with cocaine IC80; actives deviate in either direction. B-score at 10 µM. actives 1.3% (n = 110,000). AID 449768;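 active means Z score or B-score, a plate-position-corrected score, falls beyond the plate's 99.7% confidence bounds, in either direction; inactive means both scores lie inside the 99.7% bounds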;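 further: scored against the spread of the other compound wells on the same plate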
PLAP activator – activators of human placental alkaline phosphatase; P05187; purified PLAP enzyme, luminescent substrate read-out; stronger effect = higher value; activation fold at 20 µM; actives 1.2% (n = 96,000); AID 696; in the data active means activation fold above about 2
Cav3 T inh – blocks human Cav3.2 T-type calcium channel; Cav3.2-expressing cells, Fluo-4 calcium fluorescence FDSS; stronger effect = lower value; AID 449739; actives 4% (n = 100,000); O95180; B-score at 10 µM;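 active means single-dose well whose peak fluorescence ratio is a statistical outlier from its plate by either plate-standardised score or position-corrected B-score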
* = called active by the depositor. An excerpt weighted towards active compounds, which were near 9.6% of everything screened. Unless noted, no stated cut-off is given here; in the data, active means inhibition above about 30%; inactive means the rest.

For Cc1ccc(-c2nn(-c3ccccc3)cc2CN(Cc2ccccc2)C(=O)c2ccco2)o1 the results were PostGolgi ctrl 15.0, PostGolgi yeast -1.4, DAT uptake mod -1.24, PLAP activator 1.3 and Cav3 T inh -3.96*.
For O=C([C@@H]1CC=C[C@@H]2CCN(C3CCCCC3)C(=O)[C@@H]21)N1CCN(c2ccccc2)CC1 the results were DAT uptake mod 0.46 and Cav3 T inh 0.08.
`COc1ccc(C(=O)Nc2ccc(S(=O)(=O)N3CCCCC3)cc2)cc1OC` gave PostGolgi ctrl 29.8, PostGolgi yeast 4.4, DAT uptake mod 0.802, PLAP activator 0.9 and Cav3 T inh -0.104.
`O=c1cc(CSc2nnnn2-c2ccccc2)[nH]c2[nH]n(-c3ccccc3)c(=O)c12` gave PostGolgi ctrl 5.8, PostGolgi yeast 5.4, DAT uptake mod 0.713, PLAP activator 1.2 and Cav3 T inh 0.581.
Screening Cc1oc(-c2ccccc2F)nc1CN1CCC(C(=O)NCCC2=CCCCC2)CC1 returned PostGolgi ctrl 4.4, PostGolgi yeast -3.5, DAT uptake mod -0.104, PLAP activator 1.8 and Cav3 T inh -5.73*.
CS(=O)(=O)N(CC(=O)NCCSCc1c(F)cccc1Cl)c1ccc2c(c1)OCO2 was read as PostGolgi ctrl 2.7, PostGolgi yeast 6.6, DAT uptake mod 1.14, PLAP activator 1.6 and Cav3 T inh -6.51*.
Cc1ccc(OCCSc2ncnc3nc[nH]c23)cc1 was read as PostGolgi ctrl 3.7, PostGolgi yeast 2.0, DAT uptake mod -0.254, PLAP activator 2.4* and Cav3 T inh -0.0732.
O=C(CSc1ncn[nH]1)OCN1C(=O)c2ccccc2C1=O was read as PostGolgi ctrl 6.8, PostGolgi yeast -6.1, DAT uptake mod -0.0217, PLAP activator 1.2 and Cav3 T inh 0.0946.
`Cc1oc(-c2ccccc2Cl)nc1CSCC(=O)NC1CCCC1` gave PostGolgi ctrl 11.1, PostGolgi yeast -17.6, DAT uptake mod 1.37, PLAP activator 1.1 and Cav3 T inh -4.5*.
For COC(=O)c1ccc(Cc2ccc(C(=O)OC)o2)o1 the results were PostGolgi ctrl 35.6*, PostGolgi yeast 7.5, DAT uptake mod 0.612, PLAP activator 1.1 and Cav3 T inh 0.0268.
Screening CCOC(=O)c1oc2cccc(O)c2c1CN1CCOCC1 returned PostGolgi ctrl -3.6, PostGolgi yeast 19.6, DAT uptake mod 0.004, PLAP activator 1.5 and Cav3 T inh 0.38.
`C=CCCCCCCCCc1nc(=S)[nH][nH]1` gave PostGolgi ctrl 67.3*, PostGolgi yeast 8.7, DAT uptake mod 0.0391, PLAP activator 1.6 and Cav3 T inh -5.19*.
For CCCC/C(O)=C1\C(=O)CC(C)(C)CC1=Nc1ccccc1OC the results were PostGolgi ctrl 30.8*, PostGolgi yeast 8.6, DAT uptake mod 2.43, PLAP activator 1.6 and Cav3 T inh -1.9.
For Cc1cc(C)nc(NN2C(=O)/C(=C/c3ccc(O)cc3)SC2=S)n1 the results were PostGolgi ctrl 2.7, PostGolgi yeast -0.8, DAT uptake mod -0.343, PLAP activator 0.4 and Cav3 T inh -3.01.
For CS(=O)(=O)N1CCC(C(=O)Nc2cc(C(F)(F)F)ccc2Cl)CC1 the results were PostGolgi ctrl -9.6, PostGolgi yeast 4.3, DAT uptake mod 1.32, PLAP activator 1.5 and Cav3 T inh 0.683.
For Cc1cc2n(n1)C(c1sccc1C)Nc1ccccc1-2 (stereo not given) the results were PostGolgi ctrl 8.3, PostGolgi yeast 15.2, DAT uptake mod -0.128, PLAP activator 1.3 and Cav3 T inh -0.626.
`CCN(CCCNC(=O)CCc1nc(-c2ccc(C)cc2)no1)c1cccc(C)c1` gave PostGolgi ctrl 35.7*, PostGolgi yeast 7.9, DAT uptake mod 0.0681, PLAP activator 1.2 and Cav3 T inh -8.15*.
Screening Cc1ccc(-c2noc(CSc3nnc(Cc4ccccc4)n3-c3ccc(Cl)cc3)n2)cc1 returned PostGolgi ctrl 36.8*, PostGolgi yeast -5.6, DAT uptake mod 1.55, PLAP activator 1.6 and Cav3 T inh -5.37*.
Screening COc1cc(/C=C(\C#N)c2nc3ccc(C)cc3[nH]2)c([N+](=O)[O-])cc1OC returned PostGolgi ctrl 8.2, PostGolgi yeast 0.6, DAT uptake mod -0.203, PLAP activator 1.1 and Cav3 T inh -1.19.
For C=CCNc1cccc(Br)c1 the results were DAT uptake mod 0.232 and Cav3 T inh 1.04.
For CCNCCNc1ccc(Cl)cc1[N+](=O)[O-] the results were DAT uptake mod -0.401 and Cav3 T inh 0.32.
`COC(=O)Nc1ccc(S(=O)(=O)N2CCCc3ccccc32)cc1` gave PostGolgi ctrl 11.5, PostGolgi yeast 17.7, DAT uptake mod 0.117, PLAP activator 0.9 and Cav3 T inh -6.13*.
Screening O=C1Nc2ccccc2C1(c1ccccc1)c1ccccc1 returned PostGolgi ctrl 29.3, PostGolgi yeast 1.9, DAT uptake mod 0.51, PLAP activator 0.9 and Cav3 T inh -9.52*.
Screening CCOC(=O)C1CCN(C(=O)CCc2ccccc2)CC1 returned PostGolgi ctrl 6.2, PostGolgi yeast -2.8, DAT uptake mod -1.48, PLAP activator 1.1 and Cav3 T inh -0.455.
For Cn1ncc(Cl)c1C(=O)Nc1cccnc1 the results were PostGolgi ctrl 1.5, PostGolgi yeast 4.0, DAT uptake mod 0.18, PLAP activator 1 and Cav3 T inh 0.495.
COc1ccccc1NC(=S)NNC(=O)c1nn(C)cc1Cl was read as PostGolgi ctrl 5.6, PostGolgi yeast -0.5, DAT uptake mod -0.146, PLAP activator 1.9 and Cav3 T inh 1.21.
`COc1ccccc1NC(=O)CN1C(=O)NC(CC(C)C)C1=O` (stereo not given) gave PostGolgi ctrl 48.0*, PostGolgi yeast 4.2, DAT uptake mod 0.0417, PLAP activator 0.8 and Cav3 T inh 0.471.
`N#C/C(=C\c1ccc(N2CCOCC2)o1)c1ccccc1` gave PostGolgi ctrl 7.6, PostGolgi yeast -8.7, DAT uptake mod -0.984, PLAP activator 1.2 and Cav3 T inh -2.63.
Screening Cc1ccccc1-c1nc(CN2CCC(C(=O)NCc3cccs3)CC2)c(C)o1 returned PostGolgi ctrl 8.0, PostGolgi yeast -7.8, DAT uptake mod -0.954, PLAP activator 2.6* and Cav3 T inh -3.44.
`CCn1c(O)c(C=NCc2cccs2)c(=O)n(CC)c1=S` gave PostGolgi ctrl 56.5*, PostGolgi yeast 18.0, DAT uptake mod 0.89, PLAP activator 0.8 and Cav3 T inh -2.56.
`COc1ccccc1NC(=O)c1ccc(Br)o1` gave PostGolgi ctrl -1.9, PostGolgi yeast -2.9, DAT uptake mod 0.137, PLAP activator 1.1 and Cav3 T inh 0.91.
`CC(=O)Nc1ccc(-c2nnc(SCC(=O)NCc3ccco3)n2C)cc1` gave PostGolgi ctrl 33.2*, PostGolgi yeast 4.5, DAT uptake mod 0.129, PLAP activator 1.1 and Cav3 T inh 0.554.
